# Test results as given in the supplement of paper PMC4894684.
# Counter-ions that a name gives are not always drawn. ± gives the standard deviation of the averaged measurements.
# System: Toxoplasma gondii RH (in HFF)
# Assay: parasite growth relative to the screen mean (all compounds = 100%); higher = less inhibition of parasite growth
# Details: 5 µM; 72 h; oxygen 21 %
# In short: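 RH β-Gal–GFP Toxoplasma at MOI 1:5 was used to infect confluent human foreskin fibroblasts in 96-well plates within 2 h of pin-transferring compounds to 5 µM final. After 72 h at 21% O2, parasite number was determined by CPRG β-Gal assay against standard curves on the same plate. Growth is relative to the screen mean and averaged over two screens, with all compounds = 100%.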
row,SMILES,parasite growth
1,CC(C)(C)[N+]([O-])=Cc1ccc(S(=O)(=O)O)cc1S(=O)(=O)O,86.3 ± 26%
2,O=c1c(-c2ccc(O)cc2)coc2cc(O)cc(O)c12 [Genistein],148 ± 28%
3,O=c1oc(-c2ccc(C(F)(F)F)cc2)nn1Cc1cc(Cl)ccc1O,146 ± 11%
4,CC(C)NCC(O)c1ccc2ccccc2c1 (stereo not drawn) [Pronethalol hydrochloride],117 ± 28%
5,N#C/C(=C\c1ccc(O)c(O)c1)C(=O)Nc1ccccc1,141 ± 23%
6,CNCCC(Oc1ccc(C(F)(F)F)cc1)c1ccccc1 (stereo not drawn) [Fluoxetine hydrochloride],20.9 ± 8.2%
7,C[C@H](NC[C@H](O)CP(=O)(O)CC1CCCCC1)c1ccc(Cl)c(Cl)c1,129 ± 36%
8,O=C(O)C(=O)O.[NH-][C@@H]1CCCC[C@H]1[NH-].[Pt+2] [Oxaliplatin],143 ± 2.5%
9,O=S1(=O)c2cccc3cccc(c23)N1CCCN1CCN(c2ccc(F)cc2)CC1 [Fananserin],130 ± 14%
10,O=C(O)C1=CCCNC1 [Guvacine hydrochloride],132.34 ± 0.044%
11,O=C(O)CN1C(=O)c2cccc3cccc(c23)C1=O [Alrestatin],100 ± 26%
12,COc1cccc(CCc2ccccc2OCC[C@@H]2C[C@@H](O)CN2C)c1,53.4 ± 25%
13,OC(CNCC(O)C1CCc2cc(F)ccc2O1)C1CCc2cc(F)ccc2O1 (stereo not drawn) [Nebivolol hydrochloride],46 ± 23%
14,O=C(c1ccc(F)cc1)C1CCN(CCn2c(=S)[nH]c3ccccc3c2=O)CC1 [Altanserin hydrochloride],135 ± 6.3%
15,COc1cc2c(cc1C(F)(F)F)N(C(=O)Nc1cc(F)cc(-c3cccnc3)c1)CC2,29.9 ± 3.3%
16,O=C(O)c1cc(O)c2ccc(Cl)cc2n1 [7-Chlorokynurenic acid],119 ± 9.9%
17,CCCCCCCC/C=C\CCCCCCCC(=O)NCCO [Oleylethanolamide],135 ± 21%
18,CC1(C)C[C@@H]1C(=O)N/C(=C\CCCCSC[C@H](N)C(=O)O)C(=O)O [Cilastatin sodium],117 ± 14%
19,"C1CCC2(CC1)CCNCC2 [4,4-Pentamethylenepiperidine hydrochloride]",107 ± 22%

row,SMILES,parasite growth
1,Nc1ncnc2c1ncn2C1CCCO1 (stereo not drawn),70.4 ± 16%
2,Nc1ncnc2c1ncn2[C@@H]1O[C@H](CO)C[C@H]1O [Cordycepin],122 ± 20%
3,O=C(O)Cc1nn(Cc2ccc(Br)cc2F)c(=O)c2ccccc12 [Statil],91.7 ± 26%
4,CC(C)NCCN(C(C)C)S(=O)(=O)c1ccc(Cl)cc1Cl,142 ± 34%
5,Cc1cccc(Nc2cc(Cl)nc(SCC(=O)O)n2)c1C,108.5 ± 0.57%
6,CCN(Cc1ccncc1)C(=O)C(CO)c1ccccc1 (stereo not drawn) [Tropicamide],111 ± 11%
7,CCN(CC)CCOc1ccc(Cc2ccccc2)cc1 [DPPE fumarate],75.7 ± 1.7%
8,N[C@@H](CC(=O)Nc1ccc(Oc2cc(F)c(F)cc2Br)cc1)C(=O)O,149.3 ± 0.68%
9,CC[N+](C)(CC)CC(=O)Nc1c(C)cccc1C [N-Methyllidocaine iodide],119 ± 24%
10,CN(CCOc1ccc(C[C@H](Nc2ccccc2C(=O)c2ccccc2)C(=O)O)cc1)c1ccccn1,30 ± 17%
11,COc1ccc(/C=C/C(=O)Nc2ccccc2C(=O)O)cc1OC [Tranilast],111 ± 30%
12,NC(N)=NC(N)=Nc1cccc(Cl)c1 [m-Chlorophenylbiguanide hydrochloride],133 ± 15%
13,N[C@@H]1CCN(O)C1=O,97.4 ± 22%
14,O=C(Nc1ccc(C(F)(F)F)cn1)N1CCN(c2ncccc2C(F)(F)F)CC1,135 ± 6.2%
15,CC(=O)NNC(=O)N1Cc2ccccc2Oc2ccc(Cl)cc21,136 ± 40%
16,COc1cc2c(cc1OC)-c1c/c(=N\c3c(C)cc(C)cc3C)n(C)c(=O)n1CC2 [Trequinsin hydrochloride],124 ± 37%
17,CCCCN1CCCC1CNC(=O)c1cc(C#N)c2ccccc2c1OC (stereo not drawn) [Nafadotride],127 ± 15%
18,Oc1c2ccccc2c2c3c(cccc13)N=N2,7.23 ± 4.4%
19,Cc1cc(C(C)(C)C)c(O)c(C)c1CC1=NCCN1 [Oxymetazoline hydrochloride],196 ± 16%
